# High-throughput results deposited in PubChem BioAssay by The Scripps Research Institute Molecular Screening Center.
# Rows were chosen to be rich in hits. Some 2.3% of all compounds tested hit in one or more screens of this group.
# CHRM1 antagonist = antagonists of human M1 muscarinic receptor; P11229; CHO-K1 hM1, Fluo-8 calcium fluorescence, ACh EC80 antagonist; 360,000 compounds, 1.3% hits; inhibition, % at 3 µM;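 active = percent inhibition above its own plate's cutoff, namely the mean of that plate's compound wells plus 3 SD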;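 also: peak over basal fluorescence ratio during 140 s after agonist addition; 0% = ACh EC80 plus DMSO and 100% = DMSO alone without agonist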
# Target sequence (P11229 whole entry, looked up): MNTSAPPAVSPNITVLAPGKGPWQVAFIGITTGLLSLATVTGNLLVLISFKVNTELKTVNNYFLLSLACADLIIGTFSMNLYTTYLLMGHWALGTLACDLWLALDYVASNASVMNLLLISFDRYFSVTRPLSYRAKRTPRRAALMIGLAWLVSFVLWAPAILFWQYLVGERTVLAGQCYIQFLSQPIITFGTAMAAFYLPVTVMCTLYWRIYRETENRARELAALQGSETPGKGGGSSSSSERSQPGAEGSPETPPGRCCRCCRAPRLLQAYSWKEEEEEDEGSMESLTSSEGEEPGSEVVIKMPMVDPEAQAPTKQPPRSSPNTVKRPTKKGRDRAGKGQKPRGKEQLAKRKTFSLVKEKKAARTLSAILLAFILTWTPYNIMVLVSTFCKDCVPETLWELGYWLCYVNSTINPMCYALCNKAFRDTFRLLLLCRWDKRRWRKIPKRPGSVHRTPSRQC
# CHRM1 agonist = activates human CHRM1 receptor. P11229. CHO-K1 hM1, Fluo-8 calcium fluorescence, agonist mode; 0% DMSO, 100% acetylcholine EC100. activation, % at 3 µM. 360,000 compounds, 0.33% hits;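 active = activation above the run's mean compound activation plus 3 SD, cut at about 16% in these data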;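 also: peak over basal fluorescence ratio within a 140 s kinetic read after compound addition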
# CHO-K1 Ca antag = M1 antagonist counterscreen hit in parental CHO-K1 cells; AID 602250; 360,000 compounds, 0.6% hits; inhibition, % at 3 µM; ATP-induced calcium, Fluo-8 fluorescence;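 active = inhibition above a per-plate cutoff, the plate's mean sample inhibition plus 3 SD, cut at about 24% in these data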;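 also: 0% = DMSO plus EC80 ATP and 100% = DMSO alone without ATP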
# CHO-K1 Ca PAM = counter-screen for M1 PAMs: effect in parental CHO-K1 cells; 360,000 compounds, 0.02% hits; ATP EC20, Fluo-8 calcium fluorescence; 0% at ATP EC20, 100% at ATP max; activation, % at 3 µM;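 active = activation above the run cutoff, the mean activation of all test compounds plus 3 SD, cut at about 40% in these data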;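 also: peak over basal fluorescence ratio in a 140 s read after ATP addition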
# M1 ag parental = nonselective activator or artifact in parental CHO-K1 cells; AID 602248; 360,000 compounds, 0.48% hits; activation, % at 3 µM; Fluo-8 calcium fluorescence; scaled to maximal ATP response, vehicle zero; in the data active = activation above about 15%;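 also: untransfected CHO-K1 host cells lacking M1 receptor as counterscreen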
# CHRM1 PAM = positive allosteric modulators of human M1 muscarinic receptor. P11229. CHO-K1 hM1, Fluo-8 calcium fluorescence, ACh EC20; 0% = ACh EC20, 100% = maximal ACh. activation, % at 3 µM. 360,000 compounds, 0.088% hits; in the data active = activation above about 19%, passing the limit was not always enough
# An asterisk follows results filed as active; / = not tested or not shown.
SMILES,CHRM1 antagonist,CHRM1 agonist,CHO-K1 Ca antag,CHO-K1 Ca PAM,M1 ag parental,CHRM1 PAM
Cc1c(C(=O)OC(C)CCN(C)C)oc2ccccc12 (stereo not given),98.5*,-4.7,-4.3,8.8,0.5,-22.1
COc1ccc(-c2c[n+](CC(=O)N3c4ccccc4Sc4ccccc43)c3n2CCC3)cc1,86.2*,-8.0,-11.6,12.9,0.0,-26.5
CCC(c1nnnn1-c1c(C)cccc1C)N1CCN(CCN2CCOCC2)CC1 (stereo not given),/,/,-30.3,17.1,0.6,/
Cc1occc1C(=O)N1CCC2(CCCN(Cc3ccc(F)c(F)c3)C2)C1 (stereo not given),65.4*,-6.6,-4.2,-6.8,-0.5,-24.0
CC[C@@]12C(=O)N(c3ccc(OC)cc3)C(=O)N1[C@H](c1ccc(Cl)cc1)[C@@H]1C(=O)N(C3CCCCC3)C(=O)[C@@H]12,-5.1,0.0,-6.8,18.9,0.7,11.3
CCOC(=O)c1sc(NC(=O)Nc2ccccc2)cc1C,32.8,-3.1,29.1*,-0.5,16.8*,-17.4
Cn1c(=O)c2c(nc(NCc3ccco3)n2C/C=C/c2ccccc2)n(C)c1=O,31.8*,-0.3,-3.2,14.9,2.0,-10.1
CCOC(=O)Cc1csc(SCC(=O)Nc2cc(Cl)ccc2Oc2ccccc2)n1,28.7,-2.2,28.6*,1.1,7.0,-11.4
COc1ccccc1C1CCN(C(=O)c2ccco2)CC1,-1.8,-3.8,-8.9,20.2,0.8,2.3
C[C@@H]1CN([C@H](C)CO)S(=O)(=O)c2ccc(C#CCN(C)C)cc2O[C@@H]1CN(C)Cc1ccccc1F,-3.8,-9.9,-16.1,7.5,0.9,1.6
O=C(c1cc(-c2ccccc2)nc2ccccc12)N1N=C(C(F)F)CC1(O)C(F)F (stereo not given),-1.9,7.2,-1.7,17.0,1.6,22.0*
O=C(COC(=O)c1ccc(S(=O)(=O)C(F)F)cc1)NC(=O)NC1CCCCC1,-2.8,-0.8,-5.8,11.8,1.0,0.8
COc1ccc(/C(C)=N/NC(=O)c2ccc(CSc3nncn3C)cc2)cc1,13.4,-2.7,8.9,15.1,15.4*,-4.9
Cc1[nH]n(-c2ccccc2)c(=O)c1C(c1cccc([N+](=O)[O-])c1O)c1c(C)[nH]n(-c2ccccc2)c1=O,15.3,-1.7,13.0,11.1,15.2*,-4.4
S=C(Nc1ccccc1Cl)NC1CCN(Cc2ccccc2)CC1,-3.9,1.1,7.9,-0.9,0.7,0.2
CC(=O)NCc1ccc(C(=O)O)cc1,-23.1,-1.5,-12.5,17.7,0.6,6.4
Cc1ccc(-n2nnnc2Sc2ccc(S(=O)(=O)NCCN(C)C)cc2[N+](=O)[O-])cc1,86.4*,-7.0,7.6,-5.5,0.5,-26.8
Cc1ccc(C)c(S(=O)(=O)N2CCN(C(=O)Cn3c(=O)cnc4ccccc43)CC2)c1,8.6,-2.3,-0.6,-17.1,0.7,-0.2
CC1(C(=O)Nc2cccc(C#N)c2)CCN1C(=O)Cc1ccc(-c2ccccc2)cc1 (stereo not given),42.3*,2.8,27.7*,-5.9,10.9,-14.5
CN(C)CCCCCNCCCNC(=O)/C=N\O,-25.4,-4.2,-8.2,1.1,0.2,10.0
O=S(=O)(Nc1ccc(S(=O)(=O)N2CCCC2)cc1)c1ccc(F)cc1,-16.0,-0.8,-19.1,30.4,1.5,14.6
CCC1=C(OC(=O)N(CC)CC)N2C(=O)OC(=NCCc3c[nH]c4ccccc34)[C@]2(C)[C@H]2C1=CC[C@H]1C(=O)N(CC(=O)OC)C(=O)[C@H]12,-4.7,-7.9,-13.8,24.1,0.4,6.7
O=C(/C=C/c1ccc(Cl)c([N+](=O)[O-])c1)Nc1ccc(NC(=O)c2ccco2)cc1,1.7,-3.4,12.2,-8.1,0.6,-2.8
CN1CCN(C(=O)c2ccccc2NC(=O)c2ccccc2Br)CC1,-10.9,-1.1,-3.3,-9.9,0.6,8.1
Cc1ccccc1OCCC(=O)Nc1cc(S(=O)(=O)N2CCCCC2)ccc1N1CCN(C)CC1,19.1,34.3*,8.1,-11.6,51.2*,-12.9
CCN(CC)S(=O)(=O)c1cccc(NC(=O)CNc2cccc(S(=O)(=O)N3CCCC3)c2)c1,41.6*,-1.2,31.9*,-17.3,6.0,-11.4
COc1ccccc1C(=O)NC1CC2CCCC(C1)N2Cc1ccccc1 (stereo not given),39.0*,-9.0,-6.6,12.2,0.1,-24.1
